This note sets out measurements from PubChem BioAssay.

The nature of the assay: blood-stage malaria parasite viability loss – strain 3D7, DAPI fluorescence, 100 nL, primary screen (AID 1184).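 Note: parasites grown inside human red blood cells in medium with human serum.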 Particulars: P. falciparum 3D7 growth, 3 d, higher = more signal.
In turn, `CC(CCN1CCCCc2nc(C)c(C)cc21)=NO[C@H](C)c1cn([C@@H]2COC[C@H]2O)nn1` registered a z-score of 0.255. As for `CC(C)[C@H](NC(=O)OC(C)(C)C)[C@@H](O)CC(=O)C(C)(C)C`, the z-score is 0.227. `COC(=O)CC=C[C@@H](C)[C@@H](C=NOC[C@@H](O)COCc1ccco1)NS(=O)(=O)c1ccc(C)cc1` returned a z-score of -0.546.

With `CCN1C(=O)[C@H]2[C@H]3[C@H](O)[C@H](O)CC(=NOC[C@@H](O)COCc4ccco4)[C@H]3CC[C@H]2C1=O`, the z-score is -0.0786. On to `CCN1C(=O)[C@H]2[C@H]3[C@H](O)[C@H](O)CC(=NOCC[C@@H]4C=C[C@H](OC(C)=O)[C@@H](COC(C)=O)O4)[C@@H]3CC[C@H]2C1=O`, for which the z-score is 0.145. The compound `CCOC(=O)[C@H](Cc1ccccc1)NC(=O)CCC1CC(OC(=O)NCc2ccc3c(c2)OCO3)CC2(CCCC(COC(=O)NCCOc3ccccc3)O2)O1` (stereo partly specified) came in with a z-score of -1.57.

With `C[C@H]1CC[C@H]2C(=O)N[C@H](Cc3ccccc3)C(=O)N2[C@@H]1c1ccccc1`, the z-score amounted to 0.388. Compound `CC(CCC(=O)OC[C@H]1O[C@H](C#Cc2ccccc2)C=C[C@@H]1Oc1ccc(C)cc1)=NOC(C)CN1CCCCc2nc(C)c(C)cc21` (stereo partly specified) gave a z-score of -2.06. Then `CC(CCC(=O)OC[C@H]1O[C@H](C#Cc2ccccc2)C=C[C@@H]1Oc1ccc(C)cc1)=NO[C@H](C)c1cn([C@@H]2COC[C@H]2O)nn1`, with -0.114; and `CCN1C(=O)[C@H]2[C@@H]3C(=CC[C@H]2C1=O)C(=O)[C@H]1O[C@H]1[C@H]3O`, with -1.94; and `CCO[C@H](c1cc(OC)cc([N+](=O)[O-])c1OC)[C@H](C)[C@@H](OC)[C@H](C)C=CCC(=O)OC`, with -0.119. For `CCOC(=O)CCN1C(=O)[C@H]2[C@H]3[C@H](O)[C@H](O)CC(=NNC(=O)OCC)[C@H]3CC[C@H]2C1=O`, the z-score was -1.58. `CC(C)=CCCC(C)=CCON=C1C[C@@H](O)[C@@H](O)[C@@H]2[C@@H]3C(=O)N(C4CCCCC4)C(=O)[C@@H]3CC[C@H]12` had a z-score of 0.273. In turn, `CCOC(=O)CCN1C(=O)[C@H]2[C@H]3[C@H](O)[C@H](O)CC(=NOCC=C(C)CCC=C(C)C)[C@@H]3CC[C@H]2C1=O` came in with a z-score of 0.664. In turn, `COc1cccc([C@H]2Oc3ccc(OC)cc3C(=NOCC[C@@H]3C=C[C@H](OC(C)=O)[C@@H](COC(C)=O)O3)[C@@H]2O)c1` returned a z-score of 0.956.

For the compound `CC(C)(C)N1C(=O)[C@H]2[C@H]3[C@H](O)[C@H](O)CC(=NOC[C@@H](O)COCc4ccco4)[C@H]3CC[C@H]2C1=O`, the z-score is -0.62. Then `CCc1cc2c(nc1CC)CCN(CCC(C)=NO[C@@H]1O[C@H](COC(C)=O)[C@@H](OC(C)=O)[C@H](OC(C)=O)[C@H]1OC(C)=O)C2`, with -1.62; and `CO[C@H]1COC(=O)CC=C[C@H](C)[C@H](OC)COC(=O)[C@@H](C)NC(=O)CC=C[C@@H]1C`, with -0.205. Turning to `O=C1[C@H]2[C@H]3[C@H](O)[C@H](O)CC(=NO[C@@H]4O[C@H](CO)[C@@H](O)[C@H](O)[C@H]4O)[C@H]3CC[C@H]2C(=O)N1C[C@@H]1CCCO1`, the z-score came out at 0.656. Then `CC(=O)OC[C@H]1O[C@@H](ON=C(C)C)[C@H](OC(C)=O)[C@@H](OC(C)=O)[C@@H]1OC(C)=O`, with 0.213; and `O=C1[C@H]2[C@H]3[C@H](O)[C@H](O)CC(=NO[C@@H]4O[C@H](CO)[C@@H](O)[C@H](O)[C@H]4O)[C@@H]3CC[C@H]2C(=O)N1C1CCCCC1`, with 0.0387; and `CC(C)CON=C1C[C@@H](O)[C@@H](O)[C@@H]2[C@@H]3C(=O)N(Cc4ccccc4)C(=O)[C@@H]3CC[C@H]12`, with -1.65. Turning to `CC(CCN1CCCc2nc(C)c(C)cc21)=NOC[C@@H](C)[C@H](OCc1ccccc1)C(C)C`, the z-score is -0.342. On to `C[C@@H]1CC[C@H]2C(=O)OC(CN3C(=O)c4ccccc4C3=O)CN2[C@H]1c1ccc(Br)cc1` (stereo partly specified), for which the z-score amounted to 0.49. Then `O=C1[C@H]2[C@H]3[C@H](O)[C@H](O)CC(=NOC[C@@H](O)COCc4ccco4)[C@@H]3CC[C@H]2C(=O)N1Cc1ccccc1`, with -0.986; and `CC(=O)OC[C@H]1O[C@H](CC=NOC(C)CN2CCCc3nc(C)c(C)cc32)C=C[C@@H]1OC(C)=O` (stereo partly specified), with -0.224. The figure for `CC1(C)O[C@H]2OC([C@H](O)CON3C(=O)c4ccccc4C3=O)[C@H](O)[C@H]2O1` (stereo partly specified) is 0.696.

Consider `COC(=O)CC=C[C@@H](C)[C@@H](C=NOC(C)CN1CCCCc2nc(C)c(C)cc21)NS(=O)(=O)c1ccc(C)cc1` (stereo partly specified), for which the z-score came to 0.453. Then `C=CC[C@@H]1C=C[C@H](Oc2ccc(C)cc2)[C@@H](COC(=O)NCc2cccc3ccccc23)O1`, with -0.517. For the compound `CCOC(=O)[C@H](Cc1ccccc1)NC(=O)CCC1CC(OC(=O)NCc2ccc3c(c2)OCO3)CC2(CCCC(COC(=O)NCCOC)O2)O1` (stereo partly specified), the z-score is -2.09. Turning to `CC(C)=CCCC(C)=CCON=C1C[C@@H](O)[C@@H](O)[C@@H]2[C@@H]3C(=O)N([C@@H](C)c4ccccc4)C(=O)[C@@H]3CC[C@@H]12`, the z-score is -0.81. Compound `CC(C)(C)N1C(=O)[C@H]2[C@H]3[C@H](O)[C@H](O)CC(=NNC(=O)OCc4ccccc4)[C@@H]3CC[C@H]2C1=O` registered a z-score of 2.05. `CCOC(=O)CCN1C(=O)[C@H]2[C@H]3[C@H](O)[C@H](O)CC(=NNC(=O)OCc4ccccc4)[C@H]3CC[C@H]2C1=O` yielded a z-score of -0.873. `CO[C@@H]1COC(=O)[C@H](CCSC)NC(=O)CC=C[C@@H](C)COC(=O)[C@@H]2CCCN2C(=O)CC=C[C@H]1C` registered a z-score of -0.494. Then `CCOC(=O)NN=C1C[C@@H](O)[C@@H](O)[C@@H]2[C@@H]3C(=O)N(C[C@@H]4CCCO4)C(=O)[C@@H]3CC[C@H]12`, with 0.379.

The compound `C#CCCCON=C1C[C@@H](O)[C@@H](O)[C@@H]2[C@@H]3C(=O)N(C4CCCCC4)C(=O)[C@@H]3CC[C@@H]12` displayed a z-score of 0.204.
